Usually AC50 stands for the midpoint of the concentration-response curve, whichever way the signal moves.

Consider ten compounds from PubChem BioAssay AID2283312 (EPA ToxCast).

Inconclusive results are not listed. The source made the active and inactive calls. How the source made its calls: active means hit-call score of the fitted dose curve at least 0.9, where 1 is the maximum; inconclusive means response in the unintended direction; inactive means score below 0.9.

rat Vasoactive Intestinal Peptide Receptor (VIP), Non-selective Binding, Vipr1 (gene 24875), sequence (P30083 whole entry, looked up): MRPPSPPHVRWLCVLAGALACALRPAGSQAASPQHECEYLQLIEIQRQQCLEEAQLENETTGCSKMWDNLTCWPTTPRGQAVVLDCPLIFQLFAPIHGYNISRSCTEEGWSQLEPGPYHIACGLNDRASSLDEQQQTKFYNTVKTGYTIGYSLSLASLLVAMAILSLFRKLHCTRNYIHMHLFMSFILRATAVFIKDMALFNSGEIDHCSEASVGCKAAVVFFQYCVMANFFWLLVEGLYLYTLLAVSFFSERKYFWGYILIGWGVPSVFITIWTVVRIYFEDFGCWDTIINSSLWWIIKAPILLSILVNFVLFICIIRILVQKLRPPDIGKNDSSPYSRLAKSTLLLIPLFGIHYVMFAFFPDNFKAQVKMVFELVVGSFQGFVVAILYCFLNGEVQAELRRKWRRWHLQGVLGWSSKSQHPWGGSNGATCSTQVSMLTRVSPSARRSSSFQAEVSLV

This experiment concerns the target rat Vasoactive Intestinal Peptide Receptor (VIP), Non-selective Binding, Vipr1 (gene 24875) (UniProt P30083). Kind of experiment: NVS_GPCR_rVIP_NonSelective: NovaScreen (NVS) G Protein-Coupled Receptor Assay for rat Vasoactive Intestinal Peptide Receptor (VIP), Non-selective Binding. Here is the method: NVS_GPCR_rVIP_NonSelective is a biochemical, single-readout assay that uses extracted gene-proteins from Rat forebrain membranes in a tissue-based cell-free assay. Measurements were taken 1 hour after chemical dosing in a 96-well plate.NVS_GPCR_rVIP_NonSelective is one of one assay component(s) measured or calculated from the NVS_GPCR_rVIP_NonSelective assay. It is designed to make measurements of radioligand binding, a form of binding reporter, as detected with scintillation counting signals by Filter-based radiodetection technology.Data from the assay component NVS_GPCR_rVIP_NonSelective was analyzed into 1 assay endpoint. This assay endpoint, NVS_GPCR_rVIP_NonSelective, was analyzed in the positive analysis fitting direction relative to DMSO as the negative control and baseline of activity. Using a type of binding reporter, loss-of-signal activity can be used to understand changes in the binding as they relate to the gene Vipr1. Furthermore, this assay endpoint can be referred to as a primary readout, because the performed assay has only produced 1 assay endpoint. To generalize the intended target to other relatable targets, this assay endpoint is annotated to the gpcr intended target family, where the subfamily is secretin receptor.
Binding assays used specific radioligands (tritiated, iodinated) with non-radioactive competitive displacement ligands in agonist or antagonist protocols (as indicated) and various reference compounds and inhibitors to titrate specific binding to receptors and transporters. Most enzyme assays (CYPs, kinases, phosphatases, proteases, HDACs) used recombinant protein and specific substrates (fluorescence mostly, some colorimetric and radioactive) and inhibitors, followed by a biochemical separation of substrate and product. All assays for the biochemical HTS were initially run in duplicate at a single concentration (10 uM for CYP450 assays and 25 uM for all others). Assay-chemical combinations meeting a pre-defined threshold (e.g., 30% inhibition and other criteria defined below) were then run in singleton concentration-response format with maximum concentration of 20 uM for CYPs and 50 uM for all others. Each assay was run with positive and negative controls, and concurrent controls on every plate. The follow-up (secondary) screen tested active chemical-pairs in concentration series, as well as a few additional assays not tested in the primary screen, some selected negative inactives, and several cases re-run in the concentration series for confirmatory purposes.
As to `CC(C)(c1ccc(O)cc1)c1ccc(O)cc1`, the compound was called inactive.
Take `CCOC(=O)O[C@H](C)OC(=O)c1ccc2c(c1)cc(C(=O)NC1CCN(C(C)C)CC1)n2Cc1cc(-c2ccc(Cl)s2)on1`: the AC50 was 23.6 µM (active).
On to `O=C(NO)C1(NS(=O)(=O)c2ccc(Oc3ccc(F)cc3)cc2)CCOCC1`, for which the compound was called inactive.
Turning to `CCCCCCCCCC`, the outcome was inactive.
With `CN(C)C(=O)C1(N2CCCCC2)CCN(CC[C@@]2(c3ccc(Cl)c(Cl)c3)CN(C(=O)c3ccccc3)CCO2)CC1`, the compound was called inactive.
`NCc1cccc(C2CCN(C(=O)c3ccc(C#Cc4ccccc4F)o3)CC2)c1`: the compound was classed as inactive.
On to `CC(=O)NC1(c2cccc(F)c2)CCN(CC[C@@]2(c3ccc(Cl)c(Cl)c3)CN(c3ccccc3)C(=O)CO2)CC1`, for which the compound was called inactive.
On to `O=C(N[C@@H](c1ccccc1)[C@@H]1CCCCN1)c1cccc(C(F)(F)F)c1Cl`, for which the compound was classed as inactive.
For `COCC(C)OCC(C)OCC(C)O` (stereo not given), the compound was called inactive.
Still for that read-out and setting: in the case of `c1ccc(Nc2ccccc2)cc1` it was “inactive”.
